# TRPM1 prom inh: inhibitors of MITF-dependent TRPM1 promoter reporter, primary screen, cell-based, SK-MEL-5, single point, luciferase; inhibition, % at 12.5 µM; SK-MEL-5 TRPM1 promoter luciferase, 24 h; AID 488899, 2010; hit rate 0.83% among 330,000;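 active = mean inhibition across replicates of 60% or more, whatever share of single replicates reaches that level; inconclusive = some that reach 60%, reason not given; inactive = mean inhibition across replicates below 60%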
# Shn3 inh set2: reduction of Shn3 3'UTR firefly luciferase signal, primary screen, Schnurri-3 inhibitor project, cell-based, Clone20 osteoblasts, set 2 | Clone20 osteoblast Shn3 3'UTR firefly luciferase, 24 h | hit rate 0.52% among 360,000 | inhibition, % at 12.5 µM | AID 588674, 2011;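 active = mean inhibition of at least 75% with every replicate also reaching 75%; inconclusive = mean inhibition at least 75% but some replicate below; inactive = mean inhibition below 75%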
# EWS-Fli inh: EWS/Fli-driven NR0B1 reporter inhibitors, primary screen, A673 cells, NR0B1 luciferase, luminescence, MLPCN library; viability-normalised; inhibition, % at 12.6 µM; hit rate 0.67% among 350,000;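 active = mean inhibition of at least 50% after viability correction, with every replicate also passing that limit; inconclusive = mean reaches 50% but only one of two replicates passes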;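 also: firefly luciferase signal divided by Alamar Blue viability fluorescence both relative to DMSO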
# Peg3 promoter: Peg3 promoter-driven luciferase inhibitors, primary screen, cell-based, HeLa, luciferase luminescence; HeLa PEG-Prom luciferase reporter, overnight; inhibition, % at 20 µM; hit rate 1.7% among 360,000; AID 588405, 2011;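 active = inhibition of at least 50% at 20 µM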
# PAX8 inh HTS: inhibitors of PAX8-driven TPO luciferase reporter, primary screen, RMG-I cells, single concentration; inhibition, % at 12.6 µM; hit rate 1.2% among 360,000; SteadyGlo, 24 h;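 active = mean replicate inhibition at least 60% with every replicate also reaching 60%; inconclusive = only one of the two criteria is met; inactive = mean below 60% and not all replicates reaching 60%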;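 also: luciferase light reporting Pax8 driven TPO promoter activity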
# ABHD5-PLIN5 inh: ABHD5-PLIN5 interaction inhibitors, primary screen, cell lysate, split luciferase complementation, luminescence; AID 602281, 2012; Perilipin-5 (Homo sapiens) + 1-acylglycerol-3-phosphate O-acyltransferase ABHD5 (Homo …; hit rate 0.78% among 360,000; inhibition, % at 4 µM; Split G. princeps luciferase complementation, 4 h;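 active = inhibition above the mean inhibition across every tested compound plus 3 SD, cut at about 22% in these data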
# Numbers stand for hits; - = inactive; ? = inconclusive; . = no result shown. Sampled rows, rich in hits. Any-hit rate of the full collection: about 3%.
SMILES,TRPM1 prom inh,Shn3 inh set2,EWS-Fli inh,Peg3 promoter,PAX8 inh HTS,ABHD5-PLIN5 inh
O=C1NC(=O)N(CCc2ccc(F)cc2)C(=O)/C1=C\C=C\c1ccccc1,90,-,-,-,-,-
CCN(CC)c1ccc(C=C2C(=O)NC(=S)NC2=O)cc1,-,-,-,103.8,-,-
O=C(Cc1ccncc1)N1CCCCN2[C@H](C1)[C@@H](c1ccc(C#CC3(O)CCCC3)cc1)[C@@H]2CO,.,.,.,.,-,.
Clc1ccc(COC(Cn2ccnc2)c2ccc(Cl)cc2Cl)cc1 (stereo not given),-,-,-,-,-,-
CC12CC[C@H]3[C@@H](CCC4(O)C[C@H](O)CCC34/C=N/NC(=O)c3ccccc3[N+](=O)[O-])C1(O)CCC2C1=CC(=O)OC1 (stereo not given in full),-,-,-,66.7,-,-
COC(=O)c1ccc(NC(=O)CSc2nc3ccc(N4C(=O)C5C6C=CC(C6)C5C4=O)cc3s2)cc1 (stereo not given),62.3,-,-,104.9,-,-
O=c1[nH]c2ccccc2n1C1CCN(C(c2cccs2)c2nnnn2Cc2ccccc2)CC1 (stereo not given),.,85,-,78,87,-
O=c1[nH]c2ccccc2n1C1CCN(C(c2ccccc2OC(F)(F)F)c2nnnn2Cc2ccccc2)CC1 (stereo not given),.,-,-,92,84,-
N#Cc1cccc(-c2ccc([C@H]3[C@H]4CN(C(=O)Cc5ccncc5)CCCCN4[C@H]3CO)cc2)c1,.,.,.,.,-,.
Nc1ccccc1-[n+]1c(-c2ccccc2)cc(-c2ccccc2)cc1-c1ccccc1,-,-,-,-,?,-
Cc1ccc(-c2cc(-c3ccc(C)cc3)[n+](-c3ccc(C(=O)O)cc3)c(-c3ccc(C)cc3)c2)cc1,-,-,-,-,-,-
N#Cc1cccc(-c2ccc([C@@H]3[C@@H](CO)N4CCCCN(C(=O)Cc5ccccc5)C[C@H]34)cc2)c1,.,.,-,.,-,.
O=C(Nc1cccc(C(F)(F)F)c1)OC1CN2CCC1CC2 (stereo not given),-,-,-,-,-,-
Cc1cccc(S(=O)(=O)N2[C@@H]3Cn4c(ccc(-c5ccncc5)c4=O)[C@H]2[C@@H](C(=O)O)[C@@H]3CO)c1,.,.,-,.,-,.
C[n+]1c(-c2ccccc2)cc(CCCCc2cc(-c3ccccc3)[n+](C)c(-c3ccccc3)c2)cc1-c1ccccc1,-,-,-,-,96.1,-
CC1CCCCC12C(=O)NC(=O)NC2=O (stereo not given),-,-,-,-,-,-
Cc1ccccc1-[n+]1c(-c2ccccc2)cc(-c2ccccc2)cc1-c1ccccc1,89.6,-,-,-,94.9,-
CC1CC(C)(O)CC(C(O)CC2CC(=O)NC(=O)C2)C1=O (stereo not given),67,94,-,96,123,-
COC1/C=C/C=C(\C)Cc2cc(O)c(Cl)c(c2)N(C)C(=O)CC(OC(=O)C(C)C)C2(C)OC2C(C)C2CC1(O)NC(=O)O2 (stereo not given),-,-,-,-,75.5,-
O=C(Cc1ccccn1)N1CCCCN2[C@@H](CO)[C@H](c3ccc(C#Cc4ccccc4)cc3)[C@@H]2C1,.,.,-,.,-,.
O=C(O)[C@@H]1[C@@H](CO)[C@@H]2Cn3c(ccc(-c4ccncc4)c3=O)[C@H]1N2C(=O)C1CC1,.,.,-,.,-,.
CSCCC(c1nnnn1Cc1ccccc1)N1CCC(n2c(=O)[nH]c3ccccc32)CC1 (stereo not given),.,-,-,65.1,96.6,-
C/C=C/c1ccc(C2[C@@H]3CN(C(=O)C4CC4)C[C@H]2N3)cc1 (stereo not given in full),.,.,-,.,-,.
COc1ccc(N2C(=O)CC(=O)NC2=O)cc1,-,-,.,-,.,22.3
O=c1[nH]c2ccccc2n1C1CCN(C(c2nnnn2Cc2ccccc2)C2CC2)CC1 (stereo not given),.,-,-,75.6,85.8,-
SMILES,TRPM1 prom inh,Shn3 inh set2,EWS-Fli inh,Peg3 promoter,PAX8 inh HTS,ABHD5-PLIN5 inh
COc1ccc(-c2cc(-c3ccccc3)[n+](C)c(-c3ccccc3)c2)cc1,65.9,-,-,-,87.1,-
O=c1[nH]c2ccccc2n1C1CCN(C(CCc2ccccc2)c2nnnn2Cc2ccccc2)CC1 (stereo not given),.,84.5,-,97.4,108.4,-
COC(=O)[C@H]1[C@H](CO)[C@H]2Cn3c(ccc(-c4ccccc4)c3=O)[C@@H]1N2CC1CCCCC1,.,.,-,.,-,.
C[C@H]1CCC[C@@H](O)CCC/C=C/c2cc(O)cc(O)c2C(=O)O1,-,-,.,64.4,.,-
O=C(O)[C@@H]1[C@@H](CO)[C@@H]2Cn3c(ccc(-c4ccccc4)c3=O)[C@H]1N2S(=O)(=O)c1ccccc1F,.,.,-,.,-,.
OC[C@H]1Nc2ccc(C#Cc3cccnc3)cc2[C@H]2NCC[C@H]21,.,.,-,.,.,.
COC(=O)[C@H]1[C@H](CO)[C@H]2Cn3c(ccc(-c4ccccc4)c3=O)[C@@H]1N2CCc1ccccc1,.,.,-,.,.,.
COc1ccc2c(c1OC)CN1CCc3cc4c(cc3C1C2)OCO4 (stereo not given),-,-,-,-,-,-
CCOc1ccc(C=C2C(=O)NC(=S)NC2=O)cc1OCC,-,-,-,-,-,-
C=C1[C@@H](C)[C@H]2[C@H](Cc3ccccc3)NC(=O)[C@]23OC(=O)/C=C/[C@H](O)CCC[C@@H](C)C/C=C/[C@H]3[C@@H]1O,-,-,-,64.5,74.1,-
CN(C)c1ccc(C=C2C(=O)NC(=S)NC2=O)cc1,-,-,-,88.6,-,-
CCCOC(=O)c1ccc(-[n+]2c(-c3ccccc3)cc(-c3ccccc3)cc2-c2ccccc2)cc1,64.4,-,73.8,-,87.7,-
O=C(Cc1ccccc1)N1CCCCN2[C@@H](CO)[C@H](c3ccc(C#CC4(O)CCCC4)cc3)[C@@H]2C1,.,.,-,.,-,.
CC=Cc1ccc2n(c1=O)C[C@@H]1[C@@H](CO)[C@H](C(=O)OC)[C@H]2N1S(=O)(=O)c1cccc(C)c1 (mixture of isomers),.,.,-,.,.,.
Cc1cccc(C)c1-n1nnnc1C(c1cccc2ccccc12)N1CCC(n2c(=O)[nH]c3ccccc32)CC1 (stereo not given),.,-,-,-,-,-
COC(=O)[C@@H]1[C@@H](CO)[C@@H]2Cn3c(ccc(C4=CCCC4)c3=O)[C@H]1N2CC1CCCCC1,.,.,-,.,.,.
